# KB-V1 MDR tox = KB-V1 MDR subline cytotoxicity; KB-V1 MDR cells viability, CellTiter-Glo, 72 h; Potency, µM (doses to about 46.1 µM), usual class: cytotoxic; 400,000 tested, 3.4% active; AID 1347076; note: potency is the fitted concentration of half-maximal effect; % is set by controls: 0 for no effect and ±100 for the full control effect; nearly all actives have a fitted effect of over 60% in size
#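 Cytotoxicity via CellTiter-Glo luminescence after 72 h compound exposure at 37 degrees C. Cells: drug-selected KB-V1 line, DMEM phenol-red free plus 10% FBS. Compounds tested at multiple concentrations; normalized data fitted to concentration-effect curves.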
# IL-1B inflam inh = inflammasome signaling inhibition, IL-1 beta readout | 360,000 tested, 4.7% active | THP-1 LPS/ATP IL-1B secretion, AlphaLISA, 16 h; active compounds read low | activity change, % at 57.5 µM; in the data active = activity change below about -50%; inconclusive = mostly about -30% to -49%; note: % is set by controls: 0 for no effect and ±100 for the full control effect
#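 Secreted IL-1B measured by AlphaLISA bead assay after 16 h compound exposure of THP-1 cells; compounds (final up to 57.5 uM) added 1 h before LPS (250 ng/mL) and ATP (1.25 mM) stimulation; lower signal means less secretion.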
# MCF10A rerep = induces DNA re-replication in MCF 10a normal breast cells; MCF 10A DNA re-replication, Hoechst nuclear intensity, 48 h; Potency, µM (doses to about 46.1 µM), for inactives: at the highest dose activity, positive = re-replication, usual class: activators; 350,000 tested, 2.9% active; note: potency is the fitted concentration of half-maximal effect; % of control where 0% means no effect; nearly all actives have a fitted effect of over 50% in size
# SW480 rerep = induces DNA re-replication in SW480 colon adenocarcinoma cells; SW480 DNA re-replication, Hoechst DNA content imaging, 48 h; Potency, µM (doses to about 46.1 µM), for inactives: at the highest dose re-replication activation, usual class: activators; 340,000 tested, 1.8% active; AID 624297; note: potency is the fitted concentration of half-maximal effect; % of control where 0% means no effect; nearly all actives have a fitted effect of over 55% in size
#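 Compounds, transferred as 23 nL by pin tool, were incubated with cells for 48 hr; DNA content per nucleus was then quantified by Hoechst staining and fluorescence plate imaging.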
# KB-3-1 cytotox = KB-3-1 parental cell cytotoxicity. 400,000 tested, 1.4% active. Potency, µM (top dose mostly 46.1 µM), most hits filed as cytotoxic. KB-3-1 viability, CellTiter-Glo ATP luminescence, 72 h; note: potency is the fitted concentration of half-maximal effect; % is set by controls: 0 for no effect and ±100 for the full control effect; nearly all actives have a fitted effect of over 60% in size
#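 Cells are dispensed, compounds pinned in, plates held at 37 °C for 72 h, then CellTiter-Glo is added and luminescence read after 10 minutes. Cell line: parental KB-3-1 in phenol-red-free DMEM, 10% FBS.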
# * marks the source's active call; other numbers are inactive results; i = inactive; ? = inconclusive; . = no result given; [ ] = remark or other dose. In the library only some 9.9% were active in any assay of this set; here they are far more common. Unless noted, calls come from the whole dose curve; as a rule, active = well fitted curve in the direction sought with a large enough effect; inconclusive = small, poorly fitted or top-dose-only effect, or another doubt; inactive = no such curve, though single readings can be large; an effect the other way counts as inactive or inconclusive.
SMILES,KB-V1 MDR tox,IL-1B inflam inh,MCF10A rerep,SW480 rerep,KB-3-1 cytotox
CCC(C)c1ccccc1N1CC(C(=O)Nc2cc(S(=O)(=O)N3CCOCC3)ccc2OC)CC1=O (stereo not given),i,21.5,9.3%,16.4µM*,i
CCCCNC(=O)C1(C)CCCCN1C(=O)c1cc(OC)ccc1Br (stereo not given),i,-95.9*,.,.,i
O=C(CSc1ccc(Cl)cc1)N1CCN(c2c(Cl)cccc2[N+](=O)[O-])CC1,i,-14.4,24.7%,0.2%,i
O=C(NCc1cccnc1)c1ccc(Br)o1,i,7.6,-2.0%,-8.0%,i
O=C1CC(c2ccccc2)c2cccc(F)c21 (stereo not given),i,9.9,-4.4%,-2.9%,i
O=C(NC1CCN(Cc2ccc(Cl)cc2Cl)CC1)c1ccccc1,i,-50.1*,9.5%,0.4%,i
Cc1cccc(NC(=O)N2CC=C(c3c[nH]c4ccccc34)CC2)c1C,i,.,.,.,i
Cc1cc(F)ccc1S(=O)(=O)Nc1nc2ccccc2nc1Cl,i,-50.6*,148.4%,19.0%,?
CSCCC(c1nnnn1C1CCCC1)N1CCN(C/C=C/c2ccccc2)CC1 (stereo not given),i,-0.3,.,.,i
O=C1Cc2cc(NS(=O)(=O)c3ccc([N+](=O)[O-])cc3)cc3c2N1CCC3,i,25.1,-1.0%,-36.0%,i
COc1cccc(N2CCN(C(=S)Nc3cc(C)cc(C)c3)CC2)c1,?,8.3,11.2µM*,?,i
CC(C)(C)c1nc(N2CCN(C(=O)c3ccco3)CC2)c2nnn(Cc3ccccc3)c2n1,?,-51.8*,8.2µM*,?,?
COc1ccc(N=N/C(=C\O)C(=O)c2cccs2)cc1,i,-80.7*,?,?,i
Cc1nc2c(-c3ccc(F)cc3)cnn2c(N)c1-c1ccccc1,i,-73.4*,?,?,i
Cc1ccccc1CN1CCN(C(C)C(=O)NCc2ccccc2)CC1 (stereo not given),i,-6.1,1.3%,-5.4%,i
Cc1cccc(OCC(=O)NNC(=O)CCCCC(=O)NNC(=O)COc2cccc(C)c2)c1,i,4.4,0.8%,0.0%,i
Cn1c(Sc2ccc(Cl)cc2)c(C=O)c2ccccc21,?,-81.0*,?,?,?
COc1ccc(Br)cc1CNC(=O)c1ccc2c(c1)nc1n2CCCCC1,i,.,.,.,i
COc1ccccc1CNC(=O)CCNC(=O)c1ccco1,i,-8.1,3.6%,0.2%,i
CC(C)(C)c1ccc(OCCCCCCN2CCNCC2)cc1,?,-80.4*,12.4%,?,?
O=C(c1cccc([N+](=O)[O-])c1)N1CCc2ccccc21,i,-15.2,-7.5%,-0.4%,i
CCOC(=O)N1CCN(CC(=O)Nc2c(C(=O)OC)[nH]c3ccccc23)CC1,?,16.9,5.8µM*,-3.9%,i
CCCCC(C(=O)NC(C)(C)C)N(Cc1ccccc1Cl)C(=O)c1snc(C(N)=O)c1N (stereo not given),i,13.8,?,-3.1%,i
O=C(NCc1ccccn1)c1cc(-c2ccc(Cl)cc2)nc2ccccc12,11.6µM*,3.0,18.4%,0.1%,i
O=C(C(=O)N1CCCc2ccccc21)N1CCCc2ccccc21,i,38.5,0.0%,-16.4%,i
SMILES,KB-V1 MDR tox,IL-1B inflam inh,MCF10A rerep,SW480 rerep,KB-3-1 cytotox
CCC(C(=O)NC1CCCC1)N(C(=O)Cn1nnc(-c2ccc(C)o2)n1)C(C)(C)C (stereo not given),1.16µM*,-4.3,-1.2%,7.3%,i
CC(=O)C(Sc1ncnc2sc3c(c12)CCCC3)C(C)=O,?,27.5,4.1%,-0.2%,i
O=C(COc1ccccc1)NCC(c1ccco1)N1CCCCC1 (stereo not given),i,-4.0,4.8%,15.6%,i
CCCCn1c(CN2CCN(C(=O)OCC)CC2)nc2c1c(=O)n(C)c(=O)n2C,13µM*,45.2,8.1%,-6.6%,?
Cc1c2c(n3c(nc4ccccc43)c1C#N)N(c1ccccc1)CC2,.,.,5.3%,10.0%,.
O=[N+]([O-])c1cncc([N+](=O)[O-])c1Nc1cccc(O)c1,23.1µM*,-18.4,29.0%,?,?
CC(NCCCOc1cccc2ccccc12)c1ccccc1 (stereo not given),i,-73.8*,?,11.0%,i
CC(C)Oc1ccc(C(=O)N(Cc2ccco2)c2ccccn2)cc1,i,.,.,.,i
CCOC(=O)c1c(NC(=O)C(C)OC(=O)c2ccc(NC(=O)CC#N)cc2)sc2c1CCCC2 (stereo not given),i,-80.3*,?,10.5%,i
O=c1[nH]c2ccccc2[n+]([O-])c1-c1ccccc1,i,9.9,-5.1%[9.22 µM],-59.1%,i
Cc1cc(OCCn2ccnc2)cc(C)c1Cl,i,19.9,-11.8%,-3.6%,i
COc1ccc(Br)cc1CN1CCCC(C(=O)N2CCCCCC2)C1 (stereo not given),?,-56.5*,?,-1.6%,?
CCOC(=O)c1nnn(-c2nonc2-n2cccc2)c1CCl,?,-116.5*,?,?,?
CC1CC1C(=O)Nc1nc(-c2cccs2)c(-c2cccs2)s1 (stereo not given),i,-10.8,?,-4.7%,i
CNC(=O)c1cc(NC(=O)CCn2nc(-c3ccc(C)cc3)c3ccccc3c2=O)ccc1OC,i,-50.5*,12.4%,-10.3%,i
CNC(=O)C1(C)Cc2c(-c3ccc(NC(C)=O)cc3)ccnc2O1 (stereo not given),i,3.1,.,.,i
CN(C(=O)c1cccc(S(=O)(=O)N2CCOCC2)c1)c1c(N)n(Cc2ccccc2)c(=O)[nH]c1=O,i,-13.9,5.8%,2.9%,i
C/C(=N\NC(=O)Cc1ccccc1)c1ccc(Cl)s1,?,23.2,0.4%,?,i
CC(C)COC(=O)c1cccc2c1-c1ccccc1/C2=N\O,i,6.8,18.4µM*,1.0%,i
COc1ccc(NC(=O)CCc2nc3cccnc3n2-c2ccccc2)c(OC)c1,i,.,.,.,i
CCN(CC)CCC=C(c1cccs1)c1cccs1,i,-24.0,?,?,i
O=C(NC1CC1)c1cccc(Nc2ccc(-c3ccc4c(c3)OCCO4)nn2)c1,16.4µM*,3.1,2.0%,-10.2%,?
COc1ccc(-c2nc(C#N)c(N3CCCCCC3)o2)cc1,?,-62.7*,14.1%,-21.3%,i
Cc1ccc(S(=O)(=O)N2[C@@H](CCO)OC[C@H]2C(C)C)cc1,i,14.6,.,.,i
